# Inconclusive results are not listed. A call without a number means that no potency is given here. Active and inactive are the calls of the source. Unless noted, the call rests on the fitted dose curve; in most records, active means well fitted curve in the direction sought with a large enough effect in the repeat runs; inconclusive means weak or mixed curves; inactive means no such curve, though single readings can be large; an effect the other way counts as inactive or inconclusive.
# Columns and labels:
# [1] = qHTS assay to identify small molecule agonists of the peroxisome proliferator-activated receptor delta (PPARd) signaling pathway - cell viability counter screen (AID 743211); further: nearly all actives have a fitted effect of over 55% in size; further: potency means the concentration at half of the fitted maximal effect
# Summary of the method: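 Multiplexed format: after the 2 h room-temperature LiveBLAzer B/G FRET step, CellTiter-Glo was added to the same wells. Luminescence after 30 min gave cell viability; compound exposure was 17 h at 37C.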
# [2] = target: Peroxisome proliferator-activated receptor delta (Homo sapiens) (UniProt Q03181); experiment: qHTS assay to identify small molecule agonists of the peroxisome proliferator-activated receptor delta (PPARd) signaling pathway (AID 743212; calls by dose curve; further: potency means the concentration at half of the fitted maximal effect)
# Summary of the method: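 Read-out: beta-lactamase FRET fluorescence after 2 h room-temperature incubation with LiveBLAzer B/G substrate. Cells were HEK293H carrying a UAS-bla reporter for PPARd, treated at 37 C with DMSO-dissolved compounds.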
# [3] = qHTS assay to identify small molecule antagonists of the peroxisome proliferator-activated receptor delta (PPARd) signaling pathway - cell viability counter screen (AID 743213); further: nearly all actives have a fitted effect of over 50% in size
# Summary of the method: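 CellTiter-Glo was added to PPARd-bla HEK293H wells following 17 h compound treatment in the presence of 300 nM L165041. Luminescence was recorded after 30 min at room temperature.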
# [4] = target: Peroxisome proliferator-activated receptor delta (Homo sapiens) (UniProt Q03181); experiment: qHTS assay to identify small molecule antagonists of the peroxisome proliferator-activated receptor delta (PPARd) signaling pathway (AID 743215; active means well fitted inhibition curve with a large enough effect in the signal ratio in the repeat runs, not every such curve was filed as active; the % refers to the signal ratio;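 further: cells stimulated with agonist L165041 at 300 nM final during compound exposure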; further: potency means the concentration at half of the fitted maximal effect)
# Summary of the method: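 Screen format: qHTS, antagonist mode. HEK293H PPARd-bla cells received compound and 300 nM L165041 (final), 17 h, 37 C. Beta-lactamase detected via FRET substrate fluorescence, 2 h, room temperature.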
# [5] = qHTS assay to identify small molecule agonists of the farnesoid-X-receptor (FXR) signaling pathway - cell viability counter screen (AID 743218); further: nearly all actives have a fitted effect of over 45% in size
# Summary of the method: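 Same-well cytotoxicity check on FXR-UAS-bla HEK 293T cells: 5 h attachment, 16 h compound at 37 C, CellTiter-Glo luminescence read at room temperature after 30 min.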
# [6] = target: Vitamin D3 receptor (Homo sapiens) (UniProt P11473); experiment: qHTS assay to identify small molecule agonists of the vitamin D receptor (VDR) signaling pathway (AID 743222; calls by dose curve)
# Summary of the method: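 Using LiveBLAzer B/G FRET detection, agonism was scored in VDR-bla cells exposed overnight (16 h, 37C) to DMSO-dissolved compounds; substrate incubation was 2 h at room temperature.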
# [7] = qHTS assay to identify small molecule antagonists of the farnesoid-X-receptor (FXR) signaling pathway - cell viability counter screen (AID 743221; active means well fitted cell-killing curve with a large enough effect in the repeat runs, not every such curve was filed as active; further: nearly all actives have a fitted effect of over 50% in size; further: potency means the concentration at half of the fitted maximal effect)
# Summary of the method: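 CellTiter-Glo, 30 min RT, luminescence; same wells as the LiveBLAzer FRET read. Cells: FXR-UAS-bla HEK 293T. Treatment: compound with chenodeoxycholic acid 50 uM final, 16 h at 37 C.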
# [8] = target: Vitamin D3 receptor (Homo sapiens) (UniProt P11473); experiment: qHTS assay to identify small molecule antagonists of the vitamin D receptor (VDR) signaling pathway (AID 743223; active means well fitted inhibition curve with a large enough effect in the signal ratio in the repeat runs, not every such curve was filed as active; the % refers to the signal ratio; further: potency means the concentration at half of the fitted maximal effect)
# Summary of the method: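 After VDR-bla cells are plated and left 4 h at 37C, DMSO-dissolved compounds and 3 nM (final) calcitriol agonist are added. Incubation continues 16 h at 37C; FRET beta-lactamase substrate then develops 2 h at room temperature.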
# [9] = target: Bile acid receptor (Homo sapiens) (UniProt Q96RI1); experiment: qHTS assay to identify small molecule antagonists of the farnesoid-X-receptor (FXR) signaling pathway (AID 743217; active means well fitted inhibition curve with a large enough effect in the signal ratio in the repeat runs, not every such curve was filed as active; the % refers to the signal ratio)
# Summary of the method: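 Quantitative HTS, beta-lactamase reporter format: FXR-UAS-bla HEK 293T cells co-treated 16 h at 37 °C with compounds and 50 uM final chenodeoxycholic acid, then read by B/G FRET fluorescence.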
# [10] = target: Bile acid receptor (Homo sapiens) (UniProt Q96RI1); experiment: qHTS assay to identify small molecule agonists of the farnesoid-X-receptor (FXR) signaling pathway (AID 743220; active means well fitted activation curve with a large enough effect in the signal ratio in the repeat runs, not every such curve was filed as active; the % refers to the signal ratio)
# Summary of the method: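 FXR-UAS-bla HEK 293T cells carrying a UAS-driven beta-lactamase reporter were plated for 5 h at 37C/5% CO2, then exposed to DMSO-dissolved Tox21 10K compounds for 16 h at 37C. A LiveBLAzer B/G FRET substrate was loaded for 2 h at room temperature before fluorescence reading.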
# Chain of Vitamin D3 receptor (Homo sapiens) (P11473 whole entry, looked up): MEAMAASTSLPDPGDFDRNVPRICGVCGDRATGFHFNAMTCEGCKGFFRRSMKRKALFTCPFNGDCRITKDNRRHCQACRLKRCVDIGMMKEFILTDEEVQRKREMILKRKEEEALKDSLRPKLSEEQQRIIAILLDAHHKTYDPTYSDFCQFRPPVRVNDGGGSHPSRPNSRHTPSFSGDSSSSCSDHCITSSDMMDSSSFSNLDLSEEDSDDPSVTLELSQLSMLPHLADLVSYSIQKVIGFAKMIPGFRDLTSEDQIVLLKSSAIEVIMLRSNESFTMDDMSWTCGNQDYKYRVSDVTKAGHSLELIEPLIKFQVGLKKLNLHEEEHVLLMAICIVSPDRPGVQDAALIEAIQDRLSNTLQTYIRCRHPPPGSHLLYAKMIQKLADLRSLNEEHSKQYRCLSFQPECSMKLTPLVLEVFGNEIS
# Chain of Bile acid receptor (Homo sapiens) (Q96RI1 whole entry, looked up): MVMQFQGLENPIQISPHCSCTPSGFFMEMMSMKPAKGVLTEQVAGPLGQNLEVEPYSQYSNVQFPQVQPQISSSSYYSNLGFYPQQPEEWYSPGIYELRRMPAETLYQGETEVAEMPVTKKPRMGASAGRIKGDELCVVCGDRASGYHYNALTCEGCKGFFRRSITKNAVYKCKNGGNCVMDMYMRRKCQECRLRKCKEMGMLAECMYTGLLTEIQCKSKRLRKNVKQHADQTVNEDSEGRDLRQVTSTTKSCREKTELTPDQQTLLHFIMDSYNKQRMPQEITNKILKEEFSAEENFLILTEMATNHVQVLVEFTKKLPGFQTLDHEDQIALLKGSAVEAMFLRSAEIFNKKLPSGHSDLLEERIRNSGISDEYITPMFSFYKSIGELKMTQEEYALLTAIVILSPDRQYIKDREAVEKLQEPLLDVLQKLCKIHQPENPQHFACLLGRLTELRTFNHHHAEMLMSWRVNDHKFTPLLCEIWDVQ
# Chain of Peroxisome proliferator-activated receptor delta (Homo sapiens) (Q03181 whole entry, looked up): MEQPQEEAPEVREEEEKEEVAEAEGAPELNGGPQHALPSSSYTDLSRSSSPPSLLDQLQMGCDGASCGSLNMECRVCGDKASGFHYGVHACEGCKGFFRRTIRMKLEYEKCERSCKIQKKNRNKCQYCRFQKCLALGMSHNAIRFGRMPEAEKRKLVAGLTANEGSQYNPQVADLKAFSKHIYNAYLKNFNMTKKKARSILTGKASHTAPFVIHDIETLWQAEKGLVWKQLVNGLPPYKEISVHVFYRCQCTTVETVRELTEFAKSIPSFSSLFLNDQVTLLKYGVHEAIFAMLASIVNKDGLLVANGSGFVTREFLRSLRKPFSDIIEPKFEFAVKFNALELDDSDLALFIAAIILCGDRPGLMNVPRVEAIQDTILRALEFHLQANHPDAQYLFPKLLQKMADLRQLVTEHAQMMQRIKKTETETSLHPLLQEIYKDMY
Compound,Potency [1],Potency [2],Potency [3],Potency [4],Potency [5],Potency [6],Potency [7],Potency [8],Potency [9],Potency [10]
CC(CO)CO,inactive,inactive,inactive,inactive,inactive,inactive,–,–,–,–
CN1C(C(=O)Nc2ccccn2)=C(O)c2sccc2S1(=O)=O,inactive,inactive,inactive,inactive,–,–,inactive,–,–,–
COC(=O)CCS,inactive,inactive,inactive,inactive,inactive,inactive,inactive,inactive,–,–
c1ccc2c(c1)CCc1ccccc1N2,inactive,inactive,inactive,inactive,inactive,inactive,inactive,–,–,–
CCOC(=O)c1ccc(OCCN2C[C@H](O)[C@@H](O)[C@H](O)[C@H]2CO)cc1,inactive,inactive,inactive,inactive,inactive,inactive,inactive,inactive,–,–
O=Cc1c2ccccc2c(Cl)c2ccccc12,inactive,10.7 µM (active),inactive,inactive,inactive,inactive,inactive,inactive,–,–
Oc1c(I)cc(I)c2cccnc12,inactive,inactive,inactive,–,inactive,inactive,inactive,21.3 µM (active),inactive,–
CC(=O)N/N=C/c1ccc([N+](=O)[O-])o1,inactive,inactive,inactive,inactive,inactive,inactive,inactive,–,–,–
C=CC(C)(CCC=C(C)C)OC(=O)CC(C)C (centres undefined),inactive,inactive,inactive,inactive,inactive,inactive,inactive,–,–,–
CC/C=C1/OC(=O)c2ccccc21,inactive,inactive,inactive,inactive,inactive,inactive,inactive,inactive,–,–
Cc1cscn1,inactive,inactive,inactive,inactive,inactive,inactive,inactive,inactive,–,–
C=CC(=O)[O-].C=CC(=O)[O-].[Zn+2],inactive,inactive,inactive,inactive,–,inactive,inactive,inactive,–,–
C=CCc1ccccc1OCC(O)CNC(C)C (centres undefined),inactive,inactive,inactive,inactive,inactive,inactive,inactive,inactive,–,–
O=C1Cc2cc(Cl)ccc2N1,inactive,inactive,inactive,inactive,inactive,inactive,inactive,inactive,–,–
CC=C(Cl)Cl,inactive,inactive,inactive,inactive,inactive,inactive,inactive,inactive,–,–
Nc1cccc2c1CN(C1CCC(=O)NC1=O)C2=O (centres undefined),inactive,inactive,inactive,inactive,inactive,inactive,inactive,–,–,–
NC(=O)c1ccncc1,inactive,inactive,inactive,inactive,–,inactive,inactive,–,–,–
CCCCCCCCN,inactive,inactive,inactive,inactive,inactive,inactive,inactive,inactive,–,–
CC(O)c1ccccc1 (centres undefined),inactive,inactive,inactive,inactive,inactive,inactive,inactive,inactive,–,–
CC[N+](CC)(CCNC(=O)C(=O)NCC[N+](CC)(CC)Cc1ccccc1Cl)Cc1ccccc1Cl,inactive,inactive,inactive,inactive,–,–,inactive,–,–,–
COC(=O)CS,inactive,inactive,inactive,inactive,inactive,inactive,inactive,–,–,–

Compound,Potency [1],Potency [2],Potency [3],Potency [4],Potency [5],Potency [6],Potency [7],Potency [8],Potency [9],Potency [10]
CCN(CC)CCNC(=O)COc1ccc(OC)cc1,inactive,inactive,inactive,–,inactive,inactive,inactive,inactive,inactive,inactive
COc1ncnc(NS(=O)(=O)c2ccc(N)cc2)c1OC,inactive,inactive,inactive,inactive,inactive,inactive,inactive,–,–,–
O=C1c2ccccc2C(=O)N1CCc1noc(-c2ccc(CN3CCCCCC3)s2)n1,inactive,inactive,inactive,–,inactive,–,inactive,–,inactive,–
CCOC(=O)c1ccc(O)c(O)c1,inactive,inactive,inactive,inactive,inactive,–,inactive,–,–,–
CCCCCCCC/C=C\CCCCCCCCO,inactive,inactive,–,inactive,inactive,inactive,inactive,inactive,–,–
OCCOCC#CCOCCO,inactive,inactive,inactive,–,inactive,inactive,–,–,–,–
CC1CC(OC(=O)C(O)c2ccccc2)CC(C)(C)N1C (centres undefined),inactive,inactive,–,inactive,inactive,–,inactive,–,–,–
CC(=O)Nc1cc(S(=O)(=O)O)cc2cc(S(=O)(=O)O)c(N=Nc3ccccc3)c(O)c12,inactive,inactive,–,inactive,inactive,inactive,inactive,inactive,–,–
CCC1(CO)COCOC1,inactive,inactive,–,inactive,inactive,inactive,inactive,–,–,–
NCCNCCO,inactive,inactive,–,inactive,inactive,inactive,inactive,inactive,inactive,inactive
C[C@@H](O[C@H]1OCCN(Cc2n[nH]c(=O)[nH]2)[C@H]1c1ccc(F)cc1)c1cc(C(F)(F)F)cc(C(F)(F)F)c1,26.6 µM (active),inactive,–,29.8 µM (active),–,–,29.8 µM (active),–,–,inactive
O=C(OC(=O)c1ccccc1)c1ccccc1,inactive,inactive,–,inactive,inactive,inactive,inactive,–,–,–
CCOc1ccccc1O[C@H](c1ccccc1)[C@H]1CNCCO1,inactive,inactive,–,inactive,inactive,–,inactive,–,–,inactive
C1COC1,inactive,inactive,–,inactive,inactive,inactive,inactive,inactive,inactive,inactive
CCn1cc(C(=O)O)c(=O)c2cc(F)c(N3CCNCC3)cc21,inactive,inactive,–,inactive,inactive,–,inactive,–,–,–
CCOc1ccc(Cc2nccc3cc(OCC)c(OCC)cc23)cc1OCC,inactive,inactive,inactive,–,–,inactive,inactive,–,–,–
CCC=CC#N,inactive,inactive,inactive,–,–,–,inactive,–,–,–
CCC1CO1 (centres undefined),inactive,inactive,–,inactive,inactive,inactive,inactive,inactive,inactive,inactive
N#CCc1ccc(Cl)cc1Cl,inactive,inactive,inactive,–,–,inactive,inactive,–,–,–
CCC1NC(=O)c2cc(S(N)(=O)=O)c(Cl)cc2N1 (centres undefined),inactive,inactive,inactive,–,–,inactive,–,inactive,–,–
Oc1cc2c(cc1O)[C@H]1c3ccc(O)c(O)c3OC[C@@]1(O)C2,inactive,inactive,inactive,–,–,–,inactive,–,–,–

Compound,Potency [1],Potency [2],Potency [3],Potency [4],Potency [5],Potency [6],Potency [7],Potency [8],Potency [9],Potency [10]
C/C=C\C/C=C/CCCCCCCCOC(C)=O,inactive,inactive,inactive,–,–,–,inactive,–,–,inactive
Cc1ccc2c(Br)cc(Br)c(O)c2n1,inactive,inactive,inactive,–,inactive,inactive,inactive,inactive,–,–
CS(=O)(=O)c1ccc(-c2cn3ccccc3n2)cc1,29.8 µM (active),inactive,–,inactive,inactive,–,inactive,inactive,–,–
O=C1c2ccccc2C(=O)c2c(O)c(O)cc(O)c21,inactive,inactive,–,inactive,inactive,inactive,inactive,inactive,inactive,inactive
CCCCCCCC/C=C\CCCCCCCCCCCC(=O)O,inactive,inactive,–,inactive,inactive,–,inactive,–,inactive,inactive
Cc1ccc(C(C)(C)O)cc1,inactive,inactive,–,inactive,inactive,inactive,inactive,–,–,–
CCCC(C(=O)OCCN(CC)CC)(c1ccccc1)c1ccccc1,29.8 µM (active),inactive,–,inactive,inactive,inactive,inactive,–,–,inactive
COc1cc(C(=O)NCCCCCC(=O)O)cc(OC)c1OC,inactive,inactive,inactive,–,inactive,–,inactive,inactive,–,–
CC(C)(O)c1ccc(CNC(=O)c2cccnc2Oc2ccc3nonc3c2)cc1,inactive,inactive,–,inactive,inactive,–,inactive,inactive,–,–
CCCCCCCCCI,inactive,inactive,–,inactive,inactive,–,inactive,–,–,–
Cc1ccc(CO)cc1,inactive,inactive,–,inactive,inactive,inactive,inactive,inactive,inactive,inactive
O=C(O)c1ccc(OCCCOc2ccc(C(=O)O)cc2)cc1,inactive,inactive,–,inactive,inactive,inactive,inactive,inactive,inactive,inactive
CC(CCC(=O)O)C(=O)O (centres undefined),inactive,inactive,–,inactive,inactive,–,inactive,–,inactive,inactive
Nc1ncnc2c1ncn2[C@H]1CC[C@@H](CO)O1,inactive,inactive,–,inactive,inactive,inactive,inactive,inactive,inactive,inactive
C[C@H]1C[C@H](O)c2ccsc2S1(=O)=O,inactive,inactive,–,inactive,–,–,inactive,–,–,–
C=C1c2cccc(O)c2C(O)=C2C(=O)[C@]3(O)C(O)=C(C(N)=O)C(=O)[C@@H](N(C)C)[C@@H]3[C@@H](O)[C@H]12,inactive,inactive,–,inactive,–,inactive,inactive,–,inactive,inactive
CO/N=C(/C(=O)N[C@@H]1C(=O)N2C(C(=O)O)=C(COC(N)=O)CS[C@H]12)c1ccco1,inactive,inactive,–,inactive,inactive,inactive,inactive,inactive,–,–
CC(=O)[C@H]1[C@H](C#N)C[C@H]2[C@@H]3CC=C4C[C@@H](O)CC[C@]4(C)[C@H]3CC[C@@]21C,inactive,inactive,–,inactive,inactive,–,inactive,–,inactive,–
CCCC(=O)C(=O)O,inactive,inactive,–,inactive,–,–,inactive,–,–,–
C=C1C[C@@]23CC[C@H]4[C@@](C)(CCC[C@@]4(C)C(=O)O[C@@H]4O[C@H](CO)[C@@H](O)[C@H](O)[C@H]4O)[C@@H]2CC[C@]1(O[C@@H]1O[C@H](CO)[C@@H](O)[C@H](O[C@@H]2O[C@H](CO)[C@@H](O)[C@H](O)[C@H]2O)[C@H]1O[C@@H]1O[C@H](CO)[C@@H](O)[C@H](O)[C@H]1O)C3,inactive,inactive,–,inactive,–,inactive,inactive,inactive,inactive,inactive
CC1=C(Br)C(=O)C(Br)=C/C1=C(/c1ccccc1S(=O)(=O)O)c1cc(Br)c(O)c(Br)c1C,inactive,inactive,–,inactive,inactive,inactive,inactive,–,inactive,inactive

# Source: PubChem BioAssay (Tox21)
